Data: the supplement of paper PMC4206467

tested on: Perkinsus marinus PRA240; experiment: ATP content (proliferation) relative to DMSO control; higher = more parasite growth (less inhibition); details: 20 µM; 4 days
Protocol: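 Perkinsus marinus PRA240 trophozoites (2-5x10^6 cells/ml, 100 µl, 96-well) were exposed once to MMV Malaria Box compounds at 20 µM (0.1% DMSO) in triplicate. ATP content (ATPlite bioluminescence) was read at day 4 post-exposure and normalised to DMSO + cells control wells (100% activity). Compounds were identified by joining plate and well to the Malaria Box list.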

SMILES	ATP content [%]
FC(F)(F)c1cccc(Nc2nc(-c3ccccc3)nc3ncccc23)c1	108
COc1nc(Nc2ccc(C(C)C)cc2)nc(OC)n1	125
COc1cc2c3cc1Oc1c(OC)c(OC)cc4c1C(Cc1ccc(O)c(c1)Oc1ccc(cc1)CC3N(C)CC2)N(C)CC4 (stereo not drawn)	144
COc1ccc(-c2cn3c(C(=O)Nc4ccccc4Cl)c(-c4ccccc4)c4c3n2CCCC4)cc1	99.7
CCCCCn1c(=N)n(CC(O)COc2cccc(C)c2)c2ccccc21 (stereo not drawn)	127
O=C(Nc1ccc(F)c(Cl)c1)Nc1ccc(Cl)c(Cl)c1	46.8
CCOC(=O)c1cnc2ccc(Cl)cc2c1NCCCN(C)C	147
CCN(CC)CCCNc1nc(-c2ccc(Cl)cc2)nc2ccccc12	99.6
O=C(Nc1ccc(Cl)cc1)N1CCN(c2ccc3nncn3n2)CC1	124
O=C(NCCCN1CCC(N2CCCCC2)CC1)C1=Cc2cc(Br)ccc2OC1	224
c1ccc2c(NCCc3c[nH]c4ccccc34)c3ccccc3nc2c1	179
O=C(Nc1nc(-c2ccccn2)cs1)c1ccccc1Br	8.72
COc1ccccc1N1CCN(C(CNS(=O)(=O)c2ccc(Cl)cc2)c2cccnc2)CC1 (stereo not drawn)	111
CCOc1ccc(N2C(N)=NC(N)=NC2(C)C)cc1	114
COc1ccc(C(=O)NC(c2ccccc2Cl)c2cc(Cl)c3cccnc3c2O)cc1 (stereo not drawn)	29.8
COc1cccc(Nc2nc(N)c3ccccc3n2)c1	9.11
COc1ccc(C2C(C(=O)Nc3cccc(OC)c3)c3ccccc3C(=O)N2C2CCCCC2)cc1 (stereo not drawn)	94.3
CCCn1c(=N)c(C(=O)NC2CCCCC2)cc2c(=O)n3cccc(C)c3nc21	64.4
Oc1ccc2ccccc2c1CNc1nc2ccccc2[nH]1	65.9

SMILES	ATP content [%]
CCOc1ccc(CN2CCN(CC(O)COc3ccc(OCC(O)CN4CCN(Cc5ccc(OCC)cc5)CC4)cc3)CC2)cc1 (stereo not drawn)	137
O=c1nc(C=Cc2ccc(Br)cc2)oc2ccccc12	11.1
O=C(Nc1ccc(-c2nc3ccccc3[nH]2)cc1)c1ccc(Cl)c(Cl)c1	97.8
COc1ccc(CNC(=O)c2cc3c(=O)n4ccccc4nc3n(CCc3ccccc3)c2=N)cc1	107
COc1ccc(CN2CCCC(C(=O)c3ccc(C(F)(F)F)cc3)C2)c(O)c1 (stereo not drawn)	117
COc1cc(-c2nc(-c3ccccc3)c(-c3ccccc3)[nH]2)cc(OC)c1O	61.1
COc1ccc(C2Sc3ccccc3N=C3C2=C(O)c2ccccc23)cc1 (stereo not drawn)	46.2
Cc1ccc(-c2nc3ccccc3o2)cc1NCc1cc(Cc2ccccc2)ccc1O	77.3
COC(=O)c1ccc(Cl)c2c1C1C=CCC1C(c1cccc3ccccc13)N2 (stereo not drawn)	106
COc1ccc(C2N(C)c3ccccc3N2C)cc1	101
CCOc1cc2c(cc1OCC)C(c1cc(C)c(O)c(C)c1)NCC2 (stereo not drawn)	133
COc1ccc(Nc2nc(NCc3ccccc3)c3ccccc3n2)cc1	103
N=c1c2ccccc2nnn1-c1cccc(C(F)(F)F)c1	67.7
CC(C)OCc1cc(CN2CCN(c3cccc(Cl)c3)CC2)c(O)c2ncccc12	12
Cc1ccccc1OCCSc1nc2ccc(NC(=O)c3cccs3)cc2s1	30.1
COc1cccc(-c2nn(C)c3sc(C(=O)NCCN4CCN(c5ccccc5F)CC4)cc23)c1	89.7
CC(=O)c1sc(NC(=O)Nc2ccc(C)cc2C)nc1C	68.1
Oc1ccc(-c2nc(-c3ccc4oc5ccc(-c6[nH]c(-c7ccc(O)cc7)nc6-c6ccccc6)cc5c4c3)c(-c3ccccc3)[nH]2)cc1	124
CCCCCCC(O)(c1ccc(F)cc1)C(CN1CCOCC1)c1ccccc1 (stereo not drawn)	127
